Source: PubChem BioAssay (NCI)
This is part of a sample that, as a whole, favours compounds with a hit. Of some 79,000 tested, about 15% had one in any assay. Active and inactive are the calls of the source. Cut-off read from the data, not from the text of the source: active = growth inhibition above about 70%; inactive = the rest. Where a SMILES comes first, the peptide text is derived from it.

test: NCI Yeast Anticancer Drug Screen. Data for the mec2-1 strain (AID 157); conditions: S. cerevisiae mec2-1 strain, at 50.0 µM, active compounds read high
Outline: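 Vehicle-treated cultures served as reference for growth inhibition of compound-exposed mec2-1 yeast.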

Row | Compound | growth inhibition
1 | CCOC(=O)NC(C)=O | -27.9% (inactive)
2 | Cc1n[nH]c(=S)n1NC=O | -6.3% (inactive)
3 | CCCC(C)C(=O)O (centres undefined) | -1.95% (inactive)
4 | CCCCCCCCCCCCCCCCCCNC1=C(C)C(=O)C(NCCCCCCCCCCCCCCCCCC)=C(OCC)C1=O | -2.95% (inactive)
5 | COc1cc(O)c(C(=O)CC(C)=O)c(OC)c1 | -14.8% (inactive)
6 | Cc1ccc(C(=O)c2c[nH]c(=O)[nH]c2=O)cc1 | -20.2% (inactive)
7 | CC(=O)c1cc2c(Br)cccc2oc1=O | -42.4% (inactive)
8 | CC1N=C(c2ccccc2)SC1C (centres undefined) | -18.4% (inactive)
9 | C/C(=N\N=C(\Cc1ccccc1)c1ccccc1)c1ccccc1 | 3.95% (inactive)
10 | CC(C)CC(NC(=O)C(CCC(=O)O)NC(=O)CNC(=O)CNC(=O)C(CO)NC(=O)C(CC(C)C)NC(=O)C(NC(=O)C(CO)NC(=O)C(C)NC(=O)C(CCCNC(=N)N)NC(=O)C(C)NC(=O)CN)C(C)C)C(=O)NC(CC(=O)O)C(=O)NC(CCCNC(=N)N)C(=O)NC(Cc1c[nH]c2ccccc12)C(=O)NC(Cc1ccc(O)cc1)C(N)=O (centres undefined) (H-GARASVLSGGELDRWY-NH2; configuration not given here) | -7.15% (inactive)
11 | COc1ccc(C(C)=O)cc1CCCOC(C)=O | -1.35% (inactive)
12 | COCc1ccc(C(C)(C)CC(C)(C)C)cc1 | 8.4% (inactive)
13 | CSc1nc(NN)c([N+](=O)[O-])c(SC)n1 | -0.7% (inactive)
14 | O=c1oc2c(ccc3ccccc32)c(O)c1-c1cccc2ccccc12 | 99.5% (active)
